Measurements published in the supplement of paper PMC10849652.
Targets with a hit are over-represented here; the source holds about 8,800 in all. About 0.5% of all pairs of compound and target were hits.

Key:
Test in all cases: log2 fold change, soluble protein after heating vs DMSO (PISA); higher = thermal stabilisation; K562 lysate, 10 uM; active = over 0.2 and 3.5 SD of the protein, either way, in both replicates (recomputed)
[1] = compound: C#Cc1cccc(Nc2ncnc3cc(OCCOC)c(OCCOC)cc23)c1 [erlotinib]
In short: (§1)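 Quantification was by TMTpro 16plex LC-MS/MS with equalised channel sums, applied to the supernatant after 21,000xg for 90 min. Samples were crude K562 extract at 1 mg/mL protein in PBS pH 7.4 with 1 mM MgCl2, treated with 10 μM compound for 30 min, heated for 3 min across 48°C-58°C, pooled and brought to 0.5% NP-40 at 4°C. Values are log-two fold changes in thermal stability relative to solvent controls, from duplicates.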

[2] = compound: C/C(=N\NC(=O)C1=CC(=CC=C1)S(=O)(=O)N2CCOCC2)/C3=C(C=CC(=C3)Cl)O
In short: as §1

[3] = compound: C1=CC(=CC=C1C2=NC3=C(N2)C=C(C=C3)C(=O)N)OC4=CC=C(C=C4)Cl
In short: as §1

[4] = compound: C1=CC2=C(C=CC(=C2)/C=C\3/C(=O)NC(=NCC4=CC=CS4)S3)N=C1
In short: as §1

[5] = compound: C1=CC2=NC=CN=C2C=C1/C=C/3\C(=O)NC(=O)S3
In short: as §1

[6] = compound: C1=CC=C(C=C1)C2=NC(=C(N2)C3=CC=NC=C3)C4=CC(=C(C=C4)Cl)O
In short: as §1

[7] = compound: C1=CC=C2C(=C1)C3=NNC4=CC=CC(=C43)C2=O
In short: as §1

[8] = compound: C1CCN(C1)C(=O)NC2=CC=CC(=C2)NC3=NC=C(C(=N3)NCCC4=CN=CN4)Br
In short: as §1

[9] = compound: C1CN(CCC1(CC2=CC=C(C=C2)Cl)N)C3=NC=NC4=C3C=CN4
In short: as §1

[10] = compound: C1COCCN1CCN2C3=CC=CC=C3N=C2NC(=O)C4=CC(=CC=C4)[N+](=O)[O-] [IRAK-1-4 Inhibitor I]
In short: as §1

[11] = compound: C=CC(=O)N1CCC[C@@H](n2nc(-c3ccc(Oc4ccccc4)cc3)c3c(N)ncnc32)C1 [ibrutinib]
In short: as §1

[12] = compound: CC(=O)c1cnc2ccc(-c3cc(Cl)c(O)c(Cl)c3)nc2c1N[C@H]1CC[C@H](CN(C)C)CC1
In short: as §1

[13] = compound: CC(C)(C)Cn1c(N)nc2ccc(-c3[nH]c(C(C)(C)C)nc3-c3ccc(F)cc3)nc21 [ralimetinib]
In short: as §1

[14] = compound: CC(C)(O)CC(=O)NCCn1ccc2ncnc(Nc3ccc(Oc4cccc(C(F)(F)F)c4)c(Cl)c3)c21
In short: as §1

[15] = compound: CC(C)C1=C2N=C(C=C(N2N=C1)NCC3=CC=CC=C3)NCCCCCCN
In short: as §1

[16] = compound: CC1=C(C(CC(=O)N1)C2=CC=C(C=C2)C(F)(F)F)C(=O)NC3=C(C=C4C(=C3)C=NN4)F
In short: as §1

[17] = compound: CC1=C(C2=C(C=C1)C(=O)C3=CC=CC=C3N2CCCN)C
In short: as §1

[18] = compound: CC1=C(C=C(C=C1)NC(=O)C2=CC(=CC=C2)C(C)(C)C#N)NC3=CC4=C(C=C3)N=CN(C4=O)C
In short: as §1

[19] = compound: CC1=C(C=C(C=C1)NC(=O)C2=CC(=CC=C2)N(C)C)NC(=O)C3=CC=C(C=C3)O
In short: as §1

[20] = compound: CC1=CC=C(C=C1)SC2=C3C=C(SC3=CN=C2)C(=O)N
In short: as §1

Measured: log2 fold change

ABCF3 (UniProt Q9NUQ8)
UniProt Q9NUQ8, sequence (Q9NUQ8 whole entry, looked up): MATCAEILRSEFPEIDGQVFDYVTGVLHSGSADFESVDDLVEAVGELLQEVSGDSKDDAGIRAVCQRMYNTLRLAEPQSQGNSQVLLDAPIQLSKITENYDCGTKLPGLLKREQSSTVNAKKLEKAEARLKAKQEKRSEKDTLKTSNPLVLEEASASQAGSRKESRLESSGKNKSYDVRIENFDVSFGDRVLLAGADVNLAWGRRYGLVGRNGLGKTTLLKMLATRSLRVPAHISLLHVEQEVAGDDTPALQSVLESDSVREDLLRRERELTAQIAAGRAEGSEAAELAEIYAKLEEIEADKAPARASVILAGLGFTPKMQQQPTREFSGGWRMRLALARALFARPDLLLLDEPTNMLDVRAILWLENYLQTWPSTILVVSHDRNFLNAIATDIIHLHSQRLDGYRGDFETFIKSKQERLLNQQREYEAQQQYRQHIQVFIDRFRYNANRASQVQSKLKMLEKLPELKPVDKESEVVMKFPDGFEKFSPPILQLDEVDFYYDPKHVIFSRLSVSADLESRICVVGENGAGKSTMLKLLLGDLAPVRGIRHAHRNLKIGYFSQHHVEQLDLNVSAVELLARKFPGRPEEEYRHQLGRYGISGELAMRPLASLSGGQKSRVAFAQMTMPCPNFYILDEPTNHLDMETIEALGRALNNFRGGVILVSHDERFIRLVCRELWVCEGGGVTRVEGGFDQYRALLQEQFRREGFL
inactive: [1] 0.005 | [2] 0.013 | [3] -0.049 | [4] 0.011 | [5] 0.009 | [6] -0.011 | [7] -0.065 | [8] 0.022 | [9] -0.033 | [10] -0.037 | [11] 0.008 | [12] 0.035 | [13] 0.067 | [14] 0.046 | [15] -0.013 | [16] 0.009 | [17] -0.012 | [18] -0.02 | [19] 0.018 | [20] 0.001

ABI1 isoform 9 (UniProt Q8IZP0)
UniProt Q8IZP0, sequence (Q8IZP0 whole entry, looked up): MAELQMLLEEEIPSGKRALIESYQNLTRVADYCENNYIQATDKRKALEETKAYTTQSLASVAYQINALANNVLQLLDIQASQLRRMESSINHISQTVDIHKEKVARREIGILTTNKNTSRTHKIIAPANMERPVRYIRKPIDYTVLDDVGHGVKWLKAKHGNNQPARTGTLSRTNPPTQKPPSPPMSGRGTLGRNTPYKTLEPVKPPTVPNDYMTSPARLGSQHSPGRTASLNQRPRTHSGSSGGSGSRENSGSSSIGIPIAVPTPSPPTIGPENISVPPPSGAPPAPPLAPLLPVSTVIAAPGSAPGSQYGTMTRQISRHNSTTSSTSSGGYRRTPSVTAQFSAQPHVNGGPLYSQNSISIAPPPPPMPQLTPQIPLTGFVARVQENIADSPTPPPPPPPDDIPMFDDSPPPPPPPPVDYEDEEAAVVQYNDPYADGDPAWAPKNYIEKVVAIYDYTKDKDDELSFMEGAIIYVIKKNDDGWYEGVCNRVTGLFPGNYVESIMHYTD
inactive: [1] -0.014 | [2] -0.003 | [3] 0.025 | [4] 0.01 | [5] -0.007 | [6] 0.009 | [7] -0.014 | [8] 0.006 | [9] 0.004 | [10] -0.021 | [11] 0.034 | [12] 0.023 | [13] -0.031 | [14] -0.005 | [15] 0.031 | [16] -0.02 | [17] -0.008 | [18] 0.024 | [19] -0.012 | [20] 0.003

ACIN1 (UniProt E7EQT4)
inactive: [1] 0.001 | [2] -0.16 | [3] 0 | [4] 0.05 | [5] -0.027 | [6] -0.057 | [7] -0.009 | [8] 0.008 | [9] -0.027 | [10] 0.012 | [11] 0.049 | [12] -0.033 | [13] 0.123 | [14] -0.052 | [15] 0.028 | [16] -0.017 | [17] -0.052 | [18] 0.094 | [19] -0.03 | [20] -0.002

ANXA5 (UniProt P08758)
UniProt P08758, sequence (P08758 whole entry, looked up): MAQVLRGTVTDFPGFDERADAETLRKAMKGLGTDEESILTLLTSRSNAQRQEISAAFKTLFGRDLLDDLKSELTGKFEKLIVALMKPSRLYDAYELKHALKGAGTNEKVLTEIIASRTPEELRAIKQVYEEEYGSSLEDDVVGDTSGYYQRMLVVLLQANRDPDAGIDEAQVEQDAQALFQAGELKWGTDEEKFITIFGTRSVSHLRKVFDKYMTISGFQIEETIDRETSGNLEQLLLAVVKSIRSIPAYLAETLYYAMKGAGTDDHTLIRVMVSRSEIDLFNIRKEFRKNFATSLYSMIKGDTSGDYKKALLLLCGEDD
inactive: [1] -0.011 | [2] -0.001 | [3] -0.024 | [4] 0.014 | [5] -0.016 | [6] -0.023 | [7] 0.009 | [8] -0.003 | [9] -0.049 | [10] -0.03 | [11] -0.009 | [12] -0.005 | [13] 0.014 | [14] 0.038 | [15] -0.026 | [16] 0.007 | [17] 0.032 | [18] -0.024 | [19] 0 | [20] 0.005

AP1G2 (UniProt O75843)
UniProt O75843, sequence (O75843 whole entry, looked up): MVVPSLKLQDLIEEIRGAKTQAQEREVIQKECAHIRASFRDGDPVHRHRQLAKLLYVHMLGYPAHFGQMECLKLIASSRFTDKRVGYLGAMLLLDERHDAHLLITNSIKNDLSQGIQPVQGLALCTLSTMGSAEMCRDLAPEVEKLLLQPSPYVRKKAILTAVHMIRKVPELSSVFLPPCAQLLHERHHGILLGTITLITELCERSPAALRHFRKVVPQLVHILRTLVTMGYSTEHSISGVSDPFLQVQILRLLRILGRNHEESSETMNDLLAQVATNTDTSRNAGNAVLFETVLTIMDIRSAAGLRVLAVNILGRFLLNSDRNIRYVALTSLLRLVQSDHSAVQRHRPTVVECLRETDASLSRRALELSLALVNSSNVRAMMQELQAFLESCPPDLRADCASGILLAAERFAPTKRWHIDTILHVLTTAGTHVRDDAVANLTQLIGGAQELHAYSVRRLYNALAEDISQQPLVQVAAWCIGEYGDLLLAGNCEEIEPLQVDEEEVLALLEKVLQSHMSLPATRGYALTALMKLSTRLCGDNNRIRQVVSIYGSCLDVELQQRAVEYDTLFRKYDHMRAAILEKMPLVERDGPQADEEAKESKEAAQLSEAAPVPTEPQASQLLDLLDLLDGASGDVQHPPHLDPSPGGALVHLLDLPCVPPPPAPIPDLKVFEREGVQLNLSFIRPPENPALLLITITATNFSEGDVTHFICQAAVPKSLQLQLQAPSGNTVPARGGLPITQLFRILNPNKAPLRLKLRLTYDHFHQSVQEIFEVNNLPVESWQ
inactive: [1] 0.052 | [2] 0.016 | [3] 0.068 | [4] -0.116 | [5] -0.07 | [6] 0 | [7] 0.001 | [8] -0.003 | [9] 0.034 | [10] -0.007 | [11] 0.012 | [12] -0.087 | [13] 0.069 | [14] 0.013 | [15] -0.121 | [16] -0.109 | [17] -0.156 | [18] -0.011 | [19] 0.023 | [20] -0.027

ADRM1 (UniProt Q16186)
inactive: [1] 0.007 | [2] -0.006 | [3] 0.007 | [4] -0.026 | [5] -0.016 | [6] 0.018 | [7] -0.088 | [8] 0.012 | [9] 0.007 | [10] 0.026 | [11] 0.005 | [12] -0.009 | [13] 0.027 | [14] -0.007 | [15] 0.026 | [16] -0.028 | [17] -0.011 | [18] 0.019 | [19] 0.012 | [20] -0.01

ACIN1 isoform 5 (UniProt Q9UKV3)
UniProt Q9UKV3, sequence (Q9UKV3 whole entry, looked up): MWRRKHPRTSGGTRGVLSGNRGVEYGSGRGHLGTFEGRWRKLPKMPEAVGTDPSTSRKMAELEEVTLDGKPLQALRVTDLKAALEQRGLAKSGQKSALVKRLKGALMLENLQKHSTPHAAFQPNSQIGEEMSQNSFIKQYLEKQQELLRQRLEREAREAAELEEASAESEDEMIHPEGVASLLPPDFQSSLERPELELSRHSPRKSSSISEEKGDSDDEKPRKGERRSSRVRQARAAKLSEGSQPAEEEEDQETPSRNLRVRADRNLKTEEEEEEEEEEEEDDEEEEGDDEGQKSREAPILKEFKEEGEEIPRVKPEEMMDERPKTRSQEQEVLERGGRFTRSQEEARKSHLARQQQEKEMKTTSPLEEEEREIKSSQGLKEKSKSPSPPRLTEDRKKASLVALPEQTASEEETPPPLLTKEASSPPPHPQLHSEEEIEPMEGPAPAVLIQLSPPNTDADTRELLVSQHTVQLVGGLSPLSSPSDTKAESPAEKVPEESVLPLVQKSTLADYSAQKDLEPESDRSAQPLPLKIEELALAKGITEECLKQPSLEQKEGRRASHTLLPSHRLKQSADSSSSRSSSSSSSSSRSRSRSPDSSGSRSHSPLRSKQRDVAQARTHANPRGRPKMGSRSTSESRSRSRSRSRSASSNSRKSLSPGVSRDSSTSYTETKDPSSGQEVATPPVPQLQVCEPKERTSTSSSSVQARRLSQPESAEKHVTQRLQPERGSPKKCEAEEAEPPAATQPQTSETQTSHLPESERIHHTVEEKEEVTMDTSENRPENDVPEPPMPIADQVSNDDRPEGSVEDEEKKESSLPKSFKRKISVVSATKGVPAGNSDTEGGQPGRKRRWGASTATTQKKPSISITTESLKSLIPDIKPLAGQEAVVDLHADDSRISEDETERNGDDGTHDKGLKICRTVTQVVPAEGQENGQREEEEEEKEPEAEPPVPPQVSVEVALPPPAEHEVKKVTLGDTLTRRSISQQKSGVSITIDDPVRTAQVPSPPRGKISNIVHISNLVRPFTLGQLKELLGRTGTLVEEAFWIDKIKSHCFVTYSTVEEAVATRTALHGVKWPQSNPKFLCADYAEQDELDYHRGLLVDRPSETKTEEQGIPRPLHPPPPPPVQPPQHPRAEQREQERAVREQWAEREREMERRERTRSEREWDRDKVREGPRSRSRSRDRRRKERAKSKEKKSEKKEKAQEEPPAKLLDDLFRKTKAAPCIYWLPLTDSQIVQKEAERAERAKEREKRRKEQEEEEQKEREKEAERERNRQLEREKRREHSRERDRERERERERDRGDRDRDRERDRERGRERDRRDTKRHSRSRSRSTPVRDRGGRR
inactive: [1] -0.011 | [2] -0.025 | [3] -0.023 | [4] -0.028 | [5] -0.037 | [6] 0.001 | [7] -0.001 | [8] -0.006 | [9] -0.007 | [10] -0.006 | [11] -0.004 | [12] -0.015 | [13] -0.011 | [14] -0.028 | [15] -0.021 | [16] -0.024 | [17] -0.001 | [18] -0.042 | [19] 0.003 | [20] -0.016

ALG13 (UniProt Q9NP73)
UniProt Q9NP73, sequence (Q9NP73 whole entry, looked up): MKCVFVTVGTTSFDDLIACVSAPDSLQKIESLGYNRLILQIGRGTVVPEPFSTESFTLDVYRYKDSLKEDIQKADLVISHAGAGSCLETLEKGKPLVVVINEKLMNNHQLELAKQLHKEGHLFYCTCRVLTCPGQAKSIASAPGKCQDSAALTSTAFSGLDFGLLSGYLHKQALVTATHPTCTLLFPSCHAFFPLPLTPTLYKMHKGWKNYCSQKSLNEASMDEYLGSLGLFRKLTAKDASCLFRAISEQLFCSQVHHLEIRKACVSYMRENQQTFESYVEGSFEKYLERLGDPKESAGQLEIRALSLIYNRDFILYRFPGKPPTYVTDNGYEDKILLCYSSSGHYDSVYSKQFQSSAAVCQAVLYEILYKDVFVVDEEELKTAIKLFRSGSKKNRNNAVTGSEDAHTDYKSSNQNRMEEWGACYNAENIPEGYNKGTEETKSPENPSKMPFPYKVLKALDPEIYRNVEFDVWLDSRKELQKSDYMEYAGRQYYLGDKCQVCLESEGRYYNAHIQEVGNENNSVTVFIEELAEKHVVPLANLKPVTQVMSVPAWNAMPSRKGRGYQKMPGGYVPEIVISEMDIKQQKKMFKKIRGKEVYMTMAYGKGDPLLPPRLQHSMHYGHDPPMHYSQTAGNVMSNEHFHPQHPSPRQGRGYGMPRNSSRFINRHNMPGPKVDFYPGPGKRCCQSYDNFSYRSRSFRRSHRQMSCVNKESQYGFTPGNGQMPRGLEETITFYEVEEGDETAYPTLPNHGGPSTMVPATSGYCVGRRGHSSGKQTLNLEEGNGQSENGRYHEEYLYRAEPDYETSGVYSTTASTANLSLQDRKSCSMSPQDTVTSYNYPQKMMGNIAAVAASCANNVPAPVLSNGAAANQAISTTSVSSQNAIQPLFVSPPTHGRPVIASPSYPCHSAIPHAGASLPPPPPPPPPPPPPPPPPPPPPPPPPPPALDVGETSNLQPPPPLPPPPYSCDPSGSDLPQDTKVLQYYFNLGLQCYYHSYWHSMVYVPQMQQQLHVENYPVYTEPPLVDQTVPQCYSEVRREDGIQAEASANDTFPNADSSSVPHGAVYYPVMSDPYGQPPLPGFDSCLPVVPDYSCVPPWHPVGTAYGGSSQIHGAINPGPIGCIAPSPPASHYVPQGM
inactive: [1] 0.022 | [2] -0.014 | [3] 0.049 | [4] -0.008 | [5] -0.048 | [6] 0.047 | [7] -0.032 | [8] -0.01 | [9] 0.083 | [10] -0.02 | [11] 0.118 | [12] 0.037 | [13] 0.008 | [14] 0.026 | [15] 0.022 | [16] 0.065 | [17] -0.025 | [18] 0.063 | [19] 0.012 | [20] -0.001
